# ± gives the standard deviation of the averaged measurements. About 6,200 targets were measured; listed, in parts, are those with the largest changes and a random draw of the rest.
# Key:
# Assay in all cases: NP40-soluble protein abundance relative to vehicle (solubility fold change) (ratio); higher = more soluble protein in presence of AMP-PNP
# A0A087WUT6|O60841 = molecular target: T1, A0A087WUT6|O60841 (UniProt O60841)
# T1 sequence (whole entry): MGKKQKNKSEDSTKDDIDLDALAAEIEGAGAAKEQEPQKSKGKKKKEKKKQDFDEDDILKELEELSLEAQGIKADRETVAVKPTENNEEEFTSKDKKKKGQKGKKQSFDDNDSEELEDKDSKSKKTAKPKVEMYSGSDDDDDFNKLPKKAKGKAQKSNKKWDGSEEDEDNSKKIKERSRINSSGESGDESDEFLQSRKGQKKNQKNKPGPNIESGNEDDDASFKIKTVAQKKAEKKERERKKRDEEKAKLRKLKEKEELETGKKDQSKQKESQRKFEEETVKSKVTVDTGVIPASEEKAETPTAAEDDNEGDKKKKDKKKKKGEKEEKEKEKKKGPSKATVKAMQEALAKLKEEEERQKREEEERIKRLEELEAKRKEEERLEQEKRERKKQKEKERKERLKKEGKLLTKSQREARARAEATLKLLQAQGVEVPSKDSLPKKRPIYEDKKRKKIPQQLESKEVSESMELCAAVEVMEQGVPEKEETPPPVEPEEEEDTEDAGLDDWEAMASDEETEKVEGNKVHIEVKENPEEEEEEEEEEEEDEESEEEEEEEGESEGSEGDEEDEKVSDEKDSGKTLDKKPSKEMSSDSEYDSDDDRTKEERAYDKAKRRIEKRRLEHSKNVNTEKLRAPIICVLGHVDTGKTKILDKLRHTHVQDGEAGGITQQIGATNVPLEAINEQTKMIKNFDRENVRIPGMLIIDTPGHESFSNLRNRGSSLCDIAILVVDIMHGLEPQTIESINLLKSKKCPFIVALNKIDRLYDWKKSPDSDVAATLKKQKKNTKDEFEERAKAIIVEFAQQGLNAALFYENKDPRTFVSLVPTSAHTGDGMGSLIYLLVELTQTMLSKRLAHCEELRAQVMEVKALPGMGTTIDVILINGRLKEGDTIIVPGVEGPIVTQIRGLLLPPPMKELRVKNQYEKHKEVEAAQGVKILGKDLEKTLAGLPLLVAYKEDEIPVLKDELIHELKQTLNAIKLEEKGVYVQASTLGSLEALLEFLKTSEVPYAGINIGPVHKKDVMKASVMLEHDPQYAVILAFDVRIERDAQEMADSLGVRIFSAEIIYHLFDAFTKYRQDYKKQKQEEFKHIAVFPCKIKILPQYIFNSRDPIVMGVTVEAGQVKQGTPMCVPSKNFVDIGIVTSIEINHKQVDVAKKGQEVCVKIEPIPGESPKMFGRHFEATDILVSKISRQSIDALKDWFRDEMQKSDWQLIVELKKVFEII
# Method in brief: (§1)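 Jurkat crude lysate prepared with a Dounce homogeniser was treated at eight concentrations spanning 0.1 to 10 mM, 10 min at room temperature then 3 min at 37 °C. Solubilisation with 0.8% NP40 and benzonase and ultracentrifugation preceded TMT labelling of the supernatant for LC-MS/MS. Fold change against the detergent-processed vehicle was determined per replicate from vsn-normalised intensities, across three independent experiments.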
# [1] = molecular target: T2, A0A087WUU7|Q96GX5|Q96GX5-3|Q96GX5-2 (UniProt Q96GX5)
# T2 sequence (whole entry): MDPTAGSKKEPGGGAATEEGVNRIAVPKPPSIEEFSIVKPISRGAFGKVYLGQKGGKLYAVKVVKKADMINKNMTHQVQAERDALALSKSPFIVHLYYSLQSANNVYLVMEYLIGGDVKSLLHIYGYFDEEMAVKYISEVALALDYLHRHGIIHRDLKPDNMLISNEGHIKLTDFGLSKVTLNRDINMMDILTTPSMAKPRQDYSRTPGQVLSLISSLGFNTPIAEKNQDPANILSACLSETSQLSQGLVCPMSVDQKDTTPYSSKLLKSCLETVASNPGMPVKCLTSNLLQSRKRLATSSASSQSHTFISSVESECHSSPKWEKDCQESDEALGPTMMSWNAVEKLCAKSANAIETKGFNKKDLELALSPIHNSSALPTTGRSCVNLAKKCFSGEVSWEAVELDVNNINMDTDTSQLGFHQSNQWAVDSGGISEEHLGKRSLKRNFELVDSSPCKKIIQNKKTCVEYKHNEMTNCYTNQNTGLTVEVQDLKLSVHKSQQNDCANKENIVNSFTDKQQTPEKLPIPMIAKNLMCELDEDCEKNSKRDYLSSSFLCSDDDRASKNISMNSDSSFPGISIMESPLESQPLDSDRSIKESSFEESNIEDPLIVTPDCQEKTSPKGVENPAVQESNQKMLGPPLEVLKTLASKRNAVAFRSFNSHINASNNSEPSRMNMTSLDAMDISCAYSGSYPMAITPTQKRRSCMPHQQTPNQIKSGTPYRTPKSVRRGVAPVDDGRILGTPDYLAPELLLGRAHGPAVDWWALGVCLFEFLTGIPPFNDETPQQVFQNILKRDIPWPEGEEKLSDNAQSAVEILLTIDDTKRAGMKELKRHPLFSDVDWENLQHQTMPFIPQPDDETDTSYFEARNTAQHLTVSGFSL
# Method in brief: as §1
# [2] = molecular target: T3, A0A087WV73|P46087|P46087-2|P46087-4 (UniProt P46087)
# T3 sequence (whole entry): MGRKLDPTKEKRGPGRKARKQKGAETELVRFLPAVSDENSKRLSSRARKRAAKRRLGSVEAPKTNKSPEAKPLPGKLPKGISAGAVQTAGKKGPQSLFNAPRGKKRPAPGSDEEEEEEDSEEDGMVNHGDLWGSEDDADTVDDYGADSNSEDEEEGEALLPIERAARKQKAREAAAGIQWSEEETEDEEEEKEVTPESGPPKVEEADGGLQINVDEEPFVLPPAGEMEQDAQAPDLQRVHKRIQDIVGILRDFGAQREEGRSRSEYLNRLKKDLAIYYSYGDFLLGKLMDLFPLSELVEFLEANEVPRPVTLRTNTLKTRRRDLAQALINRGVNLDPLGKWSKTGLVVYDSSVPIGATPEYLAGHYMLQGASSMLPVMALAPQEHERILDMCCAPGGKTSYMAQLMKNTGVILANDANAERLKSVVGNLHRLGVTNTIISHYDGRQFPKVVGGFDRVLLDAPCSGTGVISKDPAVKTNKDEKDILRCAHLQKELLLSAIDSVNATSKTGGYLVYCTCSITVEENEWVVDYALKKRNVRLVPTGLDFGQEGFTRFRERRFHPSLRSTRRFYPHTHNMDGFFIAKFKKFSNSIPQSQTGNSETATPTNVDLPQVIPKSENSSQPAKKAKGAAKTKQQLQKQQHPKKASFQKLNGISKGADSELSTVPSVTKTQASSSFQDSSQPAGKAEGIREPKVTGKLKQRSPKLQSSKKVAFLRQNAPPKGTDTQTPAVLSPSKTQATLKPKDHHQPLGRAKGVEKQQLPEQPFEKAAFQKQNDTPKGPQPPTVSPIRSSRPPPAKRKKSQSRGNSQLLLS
# Method in brief: as §1
# A0A087WW88|Q9UQN3 = A0A087WW88|Q9UQN3 (UniProt Q9UQN3)
# Method in brief: as §1
# A0A087WWS1|Q96FV9 = molecular target: T4, A0A087WWS1|Q96FV9 (UniProt Q96FV9)
# T4 sequence (whole entry): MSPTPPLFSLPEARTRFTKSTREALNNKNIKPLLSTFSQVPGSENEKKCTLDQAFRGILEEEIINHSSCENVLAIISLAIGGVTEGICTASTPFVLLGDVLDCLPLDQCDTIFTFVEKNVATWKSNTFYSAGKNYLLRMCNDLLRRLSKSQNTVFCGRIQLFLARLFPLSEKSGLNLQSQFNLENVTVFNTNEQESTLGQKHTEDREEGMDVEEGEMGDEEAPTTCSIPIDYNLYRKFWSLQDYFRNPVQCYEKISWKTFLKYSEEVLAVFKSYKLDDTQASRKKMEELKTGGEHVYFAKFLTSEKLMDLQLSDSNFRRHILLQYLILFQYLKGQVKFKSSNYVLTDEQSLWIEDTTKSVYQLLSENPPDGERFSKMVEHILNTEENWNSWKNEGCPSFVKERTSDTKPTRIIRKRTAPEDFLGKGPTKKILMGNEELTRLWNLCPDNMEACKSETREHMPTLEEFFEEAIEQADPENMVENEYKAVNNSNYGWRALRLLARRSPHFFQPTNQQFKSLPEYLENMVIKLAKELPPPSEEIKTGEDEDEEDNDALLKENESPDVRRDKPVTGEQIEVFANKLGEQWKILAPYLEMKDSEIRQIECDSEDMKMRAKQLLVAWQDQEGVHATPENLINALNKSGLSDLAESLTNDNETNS
# Method in brief: as §1
# A0A087WW88|Q9UQN3, sequence (Q9UQN3 whole entry, one chain of several): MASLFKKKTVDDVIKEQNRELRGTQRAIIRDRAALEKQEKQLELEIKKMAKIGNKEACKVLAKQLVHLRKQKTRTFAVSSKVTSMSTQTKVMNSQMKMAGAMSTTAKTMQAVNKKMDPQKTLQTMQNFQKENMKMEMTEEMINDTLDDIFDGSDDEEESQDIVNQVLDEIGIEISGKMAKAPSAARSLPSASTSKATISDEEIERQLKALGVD
compound,measurement,setting,value
Nc1ncnc2c1ncn2[C@@H]1O[C@H](COP(=O)(O)OP(=O)(O)NP(=O)(O)O)[C@@H](O)[C@H]1O [adenylyl imidodiphosphate],NP40-soluble protein abundance,A0A087WUT6|O60841; concentration: 6mM,1.01 ± 0.033
same,NP40-soluble protein abundance,A0A087WUT6|O60841; concentration: 8mM,1.004 ± 0.0073
same,NP40-soluble protein abundance,A0A087WUT6|O60841; concentration: 10mM,0.997 ± 0.035
same,NP40-soluble protein abundance,[1]; concentration: 1mM,1.01 ± 0.02
same,NP40-soluble protein abundance,[1]; concentration: 2mM,1.07 ± 0.036
same,NP40-soluble protein abundance,[1]; concentration: 4mM,1.01 ± 0.044
same,NP40-soluble protein abundance,[1]; concentration: 6mM,0.976 ± 0.023
same,NP40-soluble protein abundance,[1]; concentration: 8mM,0.967 ± 0.011
same,NP40-soluble protein abundance,[1]; concentration: 10mM,0.991 ± 0.04
same,NP40-soluble protein abundance,[2]; concentration: 1mM,1.04 ± 0.038
same,NP40-soluble protein abundance,[2]; concentration: 2mM,1.12 ± 0.068
same,NP40-soluble protein abundance,[2]; concentration: 4mM,1.17 ± 0.05
same,NP40-soluble protein abundance,[2]; concentration: 6mM,1.28 ± 0.067
same,NP40-soluble protein abundance,[2]; concentration: 8mM,1.34 ± 0.094
same,NP40-soluble protein abundance,[2]; concentration: 10mM,1.43 ± 0.093
same,NP40-soluble protein abundance,A0A087WW88|Q9UQN3; concentration: 1mM,1.03 ± 0.024
same,NP40-soluble protein abundance,A0A087WW88|Q9UQN3; concentration: 2mM,1.03 ± 0.0098
same,NP40-soluble protein abundance,A0A087WW88|Q9UQN3; concentration: 4mM,1.03 ± 0.03
same,NP40-soluble protein abundance,A0A087WW88|Q9UQN3; concentration: 6mM,1.04 ± 0.018
same,NP40-soluble protein abundance,A0A087WW88|Q9UQN3; concentration: 8mM,1.03 ± 0.042
same,NP40-soluble protein abundance,A0A087WW88|Q9UQN3; concentration: 10mM,1.03 ± 0.014
same,NP40-soluble protein abundance,A0A087WWS1|Q96FV9; concentration: 1mM,1.35 ± 0.15
same,NP40-soluble protein abundance,A0A087WWS1|Q96FV9; concentration: 2mM,1.52 ± 0.22
same,NP40-soluble protein abundance,A0A087WWS1|Q96FV9; concentration: 4mM,1.64 ± 0.29
same,NP40-soluble protein abundance,A0A087WWS1|Q96FV9; concentration: 6mM,1.86 ± 0.46
same,NP40-soluble protein abundance,A0A087WWS1|Q96FV9; concentration: 8mM,1.96 ± 0.56
same,NP40-soluble protein abundance,A0A087WWS1|Q96FV9; concentration: 10mM,2.2 ± 0.76

# — the supplement of paper PMC6411743
